Assay results reported in PubChem BioAssay.
The source made the active and inactive calls. Unless noted, no rule for the calls is given here.

How the values were obtained:
[1] = resazurin metabolic signal in HepG2 cells – cell-based, resazurin fluorescence, 24 h, PK04 Diversity Set, profiling panel (AID 1172); details: HepG2 viability, higher = more signal; also: test concentration not given here
[2] = budding yeast growth changes without added modifier – OD600, strain BY4716, 24 h, basal condition, primary screen (AID 1173); details: S. cerevisiae BY4716 growth, OD600, 24 h; higher = more signal, called active from +8 up or from −8 down
[3] = viability profiling in MM1S myeloma cells – cell-based, resazurin fluorescence, basal, 24 h, PK04 Diversity Set, profiling panel (AID 1174); details: higher = more signal, called active from +8 up or from −8 down;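 also: MM1S multiple myeloma cell line; test concentration not given here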
[4] = molecular target: Dihydroorotate dehydrogenase (quinone), mitochondrial (Plasmodium falciparum (isolate 3D7)) (UniProt Q08210); assay: inhibition of P. falciparum DHODH – biochemical, C-terminal His tag, absorbance 600 nm, primary screen (AID 1175); details: PfDHODH enzyme, DCIP absorbance 600 nm; higher = more signal, called active from +8 up or from −8 down;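 also: recombinant parasite enzyme with a five histidine tag at its C terminus; test concentration not given here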
Dihydroorotate dehydrogenase (quinone), mitochondrial (Plasmodium falciparum (isolate 3D7)), sequence (Q08210 whole entry, looked up): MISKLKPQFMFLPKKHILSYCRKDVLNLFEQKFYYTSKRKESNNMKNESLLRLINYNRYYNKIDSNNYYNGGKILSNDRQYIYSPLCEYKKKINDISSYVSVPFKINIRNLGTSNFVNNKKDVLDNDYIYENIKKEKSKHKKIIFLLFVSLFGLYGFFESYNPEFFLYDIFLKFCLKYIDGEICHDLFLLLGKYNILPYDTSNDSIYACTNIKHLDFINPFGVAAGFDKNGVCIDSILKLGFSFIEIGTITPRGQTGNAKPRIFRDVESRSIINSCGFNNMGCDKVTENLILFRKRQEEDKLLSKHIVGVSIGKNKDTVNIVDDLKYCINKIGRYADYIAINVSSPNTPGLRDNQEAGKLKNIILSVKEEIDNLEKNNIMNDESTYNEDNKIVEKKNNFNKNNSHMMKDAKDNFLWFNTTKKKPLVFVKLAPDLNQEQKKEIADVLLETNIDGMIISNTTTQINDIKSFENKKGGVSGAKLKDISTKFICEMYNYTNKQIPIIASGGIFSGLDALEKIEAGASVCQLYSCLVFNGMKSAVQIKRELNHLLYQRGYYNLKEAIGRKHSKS

[5] = inhibition of PAO1 biofilm formation – strain PAO1, LB-PBS medium, absorbance 600 nm, primary screen (AID 1176); also: test concentration not given here; details: P. aeruginosa PAO1 growth/biofilm, A600, 12 h; higher = more signal
[6] = growth modulation of vineyard yeast isolate – strain RM11-1a, OD600, basal, 24 h, primary screen (AID 1177);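 also: cultures grown under basal conditions with no added stressor; test concentration not given here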; details: S. cerevisiae RM11-1a growth, OD600, 24 h; higher = more signal, called active from +8 up or from −8 down
[7] = growth of efflux-deficient E. coli DRC39 – strain DRC39, OD650, 24 h, E. coli filamentation inducers, primary screen (AID 1178);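 also: growth measured as culture turbidity by optical density at 650 nm; test concentration not given here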; details: E. coli DRC39 acrAB, higher = more signal, called active from +8 up or from −8 down
[8] = growth of efflux-deficient E. coli DRC39 – strain DRC39, OD650, 48 h, E. coli filamentation inducers, primary screen (AID 1179);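 also: screen aims at cell division blockers that make cells filament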; details: E. coli DRC39 delta-acrAB growth, higher = more signal, called active from +8 up or from −8 down
[9] = viability profiling in RPMI8226 myeloma cells – cell-based, resazurin fluorescence, basal, 24 h, PK04 Diversity Set, profiling panel (AID 1180); details: higher = more signal;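 also: RPMI8826 multiple myeloma cell line at 5000 cells per well; test concentration not given here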
[10] = molecular target: E3 ubiquitin-protein ligase XIAP (Homo sapiens) (UniProt P98170); assay: small molecules binding XIAP protein – biophysical, small-molecule microarray, fluorescence 635 nm, primary screen (AID 1181); details: higher = more signal;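 also: score merges 667 nm emission and signal to noise over triplicate slides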
E3 ubiquitin-protein ligase XIAP (Homo sapiens), sequence (P98170 whole entry, looked up): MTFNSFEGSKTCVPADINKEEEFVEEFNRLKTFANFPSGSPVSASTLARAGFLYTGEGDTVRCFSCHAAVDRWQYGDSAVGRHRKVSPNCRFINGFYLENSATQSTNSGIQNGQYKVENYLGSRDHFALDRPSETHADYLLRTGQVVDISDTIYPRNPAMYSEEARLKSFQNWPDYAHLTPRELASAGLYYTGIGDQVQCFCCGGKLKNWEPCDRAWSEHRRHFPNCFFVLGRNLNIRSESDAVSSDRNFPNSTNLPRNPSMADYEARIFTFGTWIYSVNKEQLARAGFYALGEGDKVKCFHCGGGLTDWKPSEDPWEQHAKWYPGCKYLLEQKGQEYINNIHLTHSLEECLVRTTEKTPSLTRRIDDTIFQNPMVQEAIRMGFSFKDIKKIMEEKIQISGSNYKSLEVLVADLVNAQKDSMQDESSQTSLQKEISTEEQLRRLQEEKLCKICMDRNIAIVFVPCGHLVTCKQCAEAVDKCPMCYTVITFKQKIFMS

SMILES | z-score [1] | z-score [2] | z-score [3] | composite z-score [4] | z-score [5] | z-score [6] | z-score [7] | z-score [8] | z-score [9] | composite z-score [10]
C=C(C(=O)CC[C@H](OC(=O)c1ccccc1-c1ccccc1C(=O)O)c1ccc(CO)o1)C(C)C | -0.256 | 0.656 (inactive) | 0.192 (inactive) | -0.976 (inactive) | 0.98 (inactive) | 1.73 (inactive) | 0.101 (inactive) | 0.0357 (inactive) | 0.951 | -0.153
CC[C@H]1C2=C3C(CC[C@H]4C(OC)OC[C@](C)([C@@H]34)N(C(=O)OC(C)(C)C)C2)C(CO)C1CO (some centres undefined) | -0.453 | 0.145 (inactive) | -0.713 (inactive) | -0.929 (inactive) | 0.452 (inactive) | -0.681 (inactive) | -0.0328 (inactive) | 0.753 (inactive) | -0.141 | 0.26
N#Cc1ccc(NN2C(C(O)c3ccc(I)cc3)C=CC3C(=O)N(c4ccccc4)C(=O)C32)cc1 (centres undefined) | -1.59 | 0.179 (inactive) | -1.34 (inactive) | -0.165 (inactive) | 0.944 (inactive) | 0.62 (inactive) | -0.904 (inactive) | -0.397 (inactive) | -0.328 | -0.256
COC(=O)c1ccc(C#CC(NP(=O)(c2ccccc2)c2ccccc2)c2ccccc2)cc1 (centres undefined) | -0.0848 | 0.441 (inactive) | 0.693 (inactive) | -3.37 (inactive) | 0.231 (inactive) | 0.919 (inactive) | 0.37 (inactive) | 0.369 (inactive) | 1.26 | 0.063
CC1=C([C@H](O)CCc2ccccc2)[C@H](CO)[C@@H]2C(=O)N(Cc3ccccc3)C(=O)[C@@H]2C1 | 0.325 | -3.02 (inactive) | 0.169 (inactive) | -1.68 (inactive) | 0.0694 (inactive) | 0.0743 (inactive) | 1.6 (inactive) | 0.204 (inactive) | 0.308 | 0.201
COc1cc2c(cc1OC)CN(C(=O)[C@H]1[C@@H]3C(=O)O[C@@H](c4ccccc4)[C@@H](c4ccccc4)N3[C@@H](c3ccc(O)cc3)[C@]13C(=O)Nc1ccc(C#CC4(O)CCCCCC4)cc13)CC2 | 0.496 | 0.076 (inactive) | -0.4 (inactive) | -0.543 (inactive) | 0.89 (inactive) | 0.087 (inactive) | -0.463 (inactive) | -0.794 (inactive) | 1.15 | 0.364
COCCOC(=O)N1C(=O)[C@@]2(c3cc(C#CCCO)ccc31)[C@H](c1ccc(O)cc1)N1[C@H](c3ccccc3)[C@H](c3ccccc3)OC(=O)[C@H]1[C@@H]2C(=O)Nc1nc2ccccc2s1 | 0.484 | -0.297 (inactive) | -0.617 (inactive) | 0.864 (inactive) | 0.485 (inactive) | 0.39 (inactive) | 0.438 (inactive) | -0.619 (inactive) | 0.179 | 0.267
C=CCN(C(=O)C1N(c2ccc(CCO)cc2)C(=O)C2C(C(=O)O)C3C=CC21O3)C(C)(C)C (centres undefined) | 0.43 | -1.39 (inactive) | 1.06 (inactive) | -0.363 (inactive) |  | -1.41 (inactive) | 1.44 (inactive) | 0.94 (inactive) | 0.327 | -0.253
NC(=O)[C@H]1[C@@H]2C(=O)O[C@@H](c3ccccc3)[C@@H](c3ccccc3)N2[C@@H](c2ccc(O)cc2)[C@]12C(=O)Nc1ccc(C#CCCO)cc12 | -0.744 | -0.383 (inactive) | -0.354 (inactive) | -0.25 (inactive) | -0.0604 (inactive) | -1.03 (inactive) | -0.847 (inactive) | -1.18 (inactive) | -0.616 | 0.135
CC(c1ccccc1)C(O)C1C=CC2C(=O)N(C)C(=O)C2N1N(c1ccccc1)c1ccccc1 (centres undefined) | -1.22 | -0.0972 (inactive) | -1.91 (inactive) | -0.0374 (inactive) | 0.419 (inactive) | 0.265 (inactive) | -0.502 (inactive) | -0.0284 (inactive) | -1.8 | -0.0918
C[C@]1(C(=O)NCCN2CCOCC2)c2ccccc2C(=O)N(Cc2ccccc2)[C@H]1c1ccc(CO)cc1 | 0.702 | -0.46 (inactive) | 0.402 (inactive) | 1 (inactive) | 0.662 (inactive) | 1.2 (inactive) | 0.223 (inactive) | 0.134 (inactive) | 0.85 | 0.144
CO[C@H]1O[C@H](CO)[C@@H](OC(=O)Nc2ccc3c(c2)OCO3)[C@H](OC(=O)Nc2ccccc2)[C@@H]1OC(=O)Nc1ccccc1 | -0.671 | -0.328 (inactive) | -1.24 (inactive) | -0.0612 (inactive) | 0.345 (inactive) | 1.13 (inactive) | 0.399 (inactive) | -0.409 (inactive) | -0.682 | 0.319
CCOC(=O)C[C@H]1[C@H](OC(=O)Cc2ccc3c(c2)OCO3)[C@@H](NC(=O)c2ccc3ccccc3c2)c2cc(OCCCO)ccc2N1C(=O)Cc1ccc(OC)cc1 | 0.329 | -0.566 (inactive) | -0.162 (inactive) | -1.09 (inactive) | 0.0642 (inactive) | -1.66 (inactive) | 0.37 (inactive) | 1.11 (inactive) | 0.202 | -0.0151
